{"source": "the supplement of paper PMC3334620", "note": "Whole data set: some 33,000 sequences, median “E-score (-0.5 to 0.5)” near -0.017, cut for the highest 2% near 0.3. The sample as a whole holds a higher share of the highest values than the screen did."}
{"target": "T1, Sut1 (UniProt P53032)", "T1 sequence": "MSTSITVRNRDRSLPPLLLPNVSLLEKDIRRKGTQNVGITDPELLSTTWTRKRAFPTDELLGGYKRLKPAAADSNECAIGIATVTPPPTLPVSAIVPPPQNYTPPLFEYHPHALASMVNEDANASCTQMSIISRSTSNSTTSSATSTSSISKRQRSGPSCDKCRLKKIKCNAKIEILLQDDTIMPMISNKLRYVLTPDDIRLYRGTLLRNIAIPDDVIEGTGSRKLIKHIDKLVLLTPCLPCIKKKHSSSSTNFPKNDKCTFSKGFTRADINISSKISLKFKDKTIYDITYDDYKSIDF", "assay": "PBM E-score (8-mer binding enrichment) (E-score (-0.5 to 0.5)); higher = stronger / more preferred TF binding", "details": "protein concentration: 200 nM; construct: GST-full length", "procedure": "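Universal 'all 10-mer' protein binding microarrays (Agilent AMADID 015681) probed with GST-tagged S. cerevisiae TFs (full-length or DBD) made by in vitro transcription/translation (PURExpress), about 100-200 nM. Bound TF was detected with fluorescent anti-GST. Each ungapped 8-mer (which stands for itself and its reverse complement) is scored by the PBM enrichment score (E-score), a modified Wilcoxon-Mann-Whitney statistic from -0.5 to +0.5, computed with the Universal PBM Analysis Suite. Scale: above 0.35 generally sequence-specific binding.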"}
{"sequence": "TAATCGAA", "PBM E-score": 0.0525}
{"sequence": "GCCCGGTA", "PBM E-score": -0.187}
{"sequence": "GTCCGGTA", "PBM E-score": 0.373}
{"sequence": "TAGCCCCA", "PBM E-score": -0.121}
{"sequence": "CGATTAAA", "PBM E-score": 0.237}
{"sequence": "ATCCATTA", "PBM E-score": 0.076}
{"sequence": "ACAGGAGA", "PBM E-score": -0.137}
{"sequence": "ACCGGAGC", "PBM E-score": 0.353}
{"sequence": "GTAGCTCA", "PBM E-score": -0.0732}
{"sequence": "ATTCGGAG", "PBM E-score": 0.432}
{"sequence": "AGTACTCG", "PBM E-score": 0.0601}
{"sequence": "ACTGCTCC", "PBM E-score": -0.0101}
{"sequence": "GAGAATCA", "PBM E-score": 0.0959}
{"sequence": "AGAGTTCA", "PBM E-score": -0.0646}
{"sequence": "AATTGCAG", "PBM E-score": 0.0512}
{"sequence": "CTTGGGGC", "PBM E-score": -0.245}
{"sequence": "ACCGGAGG", "PBM E-score": 0.133}
{"sequence": "GATCCGTA", "PBM E-score": -0.02}
{"sequence": "ATTAATTA", "PBM E-score": 0.188}
{"sequence": "TAAGCATA", "PBM E-score": 0.122}
{"sequence": "ACTCTCCG", "PBM E-score": 0.27}
{"sequence": "GCCCGGAA", "PBM E-score": 0.244}
{"sequence": "CTATCTCC", "PBM E-score": 0.114}
{"sequence": "GCCTGTCC", "PBM E-score": -0.154}
{"sequence": "CACTCGGA", "PBM E-score": 0.266}
{"sequence": "ATTCCAAG", "PBM E-score": 0.0681}
{"sequence": "AGCTATGC", "PBM E-score": -0.227}
{"sequence": "AGGAGATA", "PBM E-score": -0.155}
{"sequence": "ACAACAGT", "PBM E-score": 0.0455}
{"sequence": "CGCCGTAG", "PBM E-score": 0.0361}
{"sequence": "CCCCGGCC", "PBM E-score": -0.173}
{"sequence": "TGGTTAAA", "PBM E-score": 0.159}
{"sequence": "CCTCCGCG", "PBM E-score": -0.0947}
{"sequence": "AAACTAAT", "PBM E-score": 0.292}
{"sequence": "CGACACTC", "PBM E-score": 0.0434}
{"sequence": "CCAACTCA", "PBM E-score": -0.0222}
{"sequence": "AAGGTCTC", "PBM E-score": -0.0653}
{"sequence": "CCCACTAG", "PBM E-score": -0.248}
{"sequence": "GATGTATA", "PBM E-score": 0.0593}
{"sequence": "GACCGGAA", "PBM E-score": 0.179}
{"sequence": "GCCGGAGA", "PBM E-score": 0.316}
{"sequence": "AGTGGCCA", "PBM E-score": -0.202}
{"sequence": "GATATATA", "PBM E-score": 0.247}
{"sequence": "AGAACTCT", "PBM E-score": 0.07}
{"sequence": "GCCTCGGA", "PBM E-score": 0.198}
{"sequence": "CAAAATTG", "PBM E-score": 0.0231}
{"sequence": "ATATACTC", "PBM E-score": 0.197}
{"sequence": "CTGAGCGA", "PBM E-score": -0.162}
{"sequence": "GAGACCCC", "PBM E-score": -0.146}
{"sequence": "AGAAATTA", "PBM E-score": 0.335}
{"sequence": "TAAATAAA", "PBM E-score": 0.247}
{"sequence": "TATAACAA", "PBM E-score": 0.319}
{"sequence": "GAAAGTCC", "PBM E-score": 0.326}
{"sequence": "CCGAAAAC", "PBM E-score": 0.164}
{"sequence": "GATAAATC", "PBM E-score": 0.26}
{"sequence": "AATCTCTG", "PBM E-score": -0.129}
{"sequence": "TCCGAGCA", "PBM E-score": 0.307}
{"sequence": "CAAATTAA", "PBM E-score": 0.189}
{"sequence": "CGATCCTC", "PBM E-score": -0.124}
{"sequence": "AATTTAAT", "PBM E-score": 0.317}
{"sequence": "CTCCGCAC", "PBM E-score": 0.306}
{"sequence": "TGCCGGAA", "PBM E-score": 0.188}
{"sequence": "ATTAGATC", "PBM E-score": 0.0421}
{"sequence": "ATGCAGCA", "PBM E-score": -0.134}
{"sequence": "GCTCCGGA", "PBM E-score": 0.442}
{"sequence": "AGGAGTAA", "PBM E-score": 0.0575}
{"sequence": "AAATATGA", "PBM E-score": 0.114}
{"sequence": "ATAAATAT", "PBM E-score": 0.341}
{"sequence": "AAGTCCAT", "PBM E-score": 0.0246}
{"sequence": "ATATAAGC", "PBM E-score": 0.0532}
{"sequence": "ATCTCCGG", "PBM E-score": 0.478}
{"sequence": "GCTAAAAA", "PBM E-score": -0.0323}
{"sequence": "CGTTGGCA", "PBM E-score": -0.0897}
{"sequence": "CAATTATA", "PBM E-score": 0.164}
{"sequence": "ATTACTGA", "PBM E-score": 0.037}
{"sequence": "ACGGAAGA", "PBM E-score": 0.147}
{"sequence": "AATTTTAT", "PBM E-score": 0.317}
{"sequence": "TAAAATAA", "PBM E-score": 0.213}
{"sequence": "ATCGGCGC", "PBM E-score": -0.0591}
{"sequence": "AAAATTAT", "PBM E-score": 0.351}
{"sequence": "CCACCGGA", "PBM E-score": 0.362}
{"sequence": "CTCCGTCC", "PBM E-score": 0.307}
{"sequence": "GCACCGTA", "PBM E-score": 0.0972}
{"sequence": "GCGGACAA", "PBM E-score": 0.23}
{"sequence": "TAACCGTA", "PBM E-score": -0.0185}
{"sequence": "TCACCGCA", "PBM E-score": -0.0955}
{"sequence": "ATTACTCC", "PBM E-score": 0.318}
{"sequence": "GCTTCGTA", "PBM E-score": 0.0454}
{"sequence": "TAACGGAA", "PBM E-score": 0.309}
{"sequence": "CTTAGTCC", "PBM E-score": 0.113}
{"sequence": "AAGAGTTA", "PBM E-score": 0.12}
{"sequence": "TATACTGA", "PBM E-score": 0.292}
{"sequence": "CGCCGCGA", "PBM E-score": 0.0357}
{"sequence": "CTCCGGAC", "PBM E-score": 0.473}
{"sequence": "AGATATAG", "PBM E-score": 0.18}
{"sequence": "GAAGTCTA", "PBM E-score": 0.0111}
{"sequence": "ATTATATG", "PBM E-score": 0.134}
{"sequence": "AAGTCCCT", "PBM E-score": -0.131}
{"sequence": "ACCCGGGC", "PBM E-score": -0.0147}
{"sequence": "ATTGTATA", "PBM E-score": 0.311}
{"sequence": "ATAATTTC", "PBM E-score": 0.242}
{"sequence": "ATCTTTCG", "PBM E-score": -0.00103}
{"sequence": "ATACAGTG", "PBM E-score": 0.0667}
{"sequence": "CAGAAGAC", "PBM E-score": -0.17}
{"sequence": "ATACTCCC", "PBM E-score": 0.108}
{"sequence": "GTTCCCTA", "PBM E-score": -0.238}
{"sequence": "CAGCATTC", "PBM E-score": -0.193}
{"sequence": "ACGGAGAT", "PBM E-score": 0.435}
{"sequence": "AGTCCAAA", "PBM E-score": 0.169}
{"sequence": "GCCGGCAA", "PBM E-score": 0.144}
{"sequence": "AATCGGTG", "PBM E-score": 0.0417}
{"sequence": "CAATTCCA", "PBM E-score": -0.032}
{"sequence": "TCCGGGAA", "PBM E-score": 0.356}
{"sequence": "CTCTCGGA", "PBM E-score": 0.32}
{"sequence": "CCCAAACC", "PBM E-score": -0.0698}
{"sequence": "ATCCGGAC", "PBM E-score": 0.362}
{"sequence": "AACCCGAG", "PBM E-score": 0.0811}
{"sequence": "GCCGATAA", "PBM E-score": 0.00363}
{"sequence": "AAACACGT", "PBM E-score": 0.116}
{"sequence": "CACACCGG", "PBM E-score": 0.0539}
{"sequence": "TGTCCTAA", "PBM E-score": -0.0608}
{"sequence": "CCCCGAAC", "PBM E-score": 0.0945}
{"sequence": "GCCGAGGA", "PBM E-score": 0.1}
{"sequence": "AGTCGGAA", "PBM E-score": 0.243}
{"sequence": "CGAAATAA", "PBM E-score": 0.313}
{"sequence": "CATATTGA", "PBM E-score": 0.0287}
{"sequence": "GCGCTTGA", "PBM E-score": 0.0596}
{"sequence": "ATTTCGAA", "PBM E-score": 0.313}
{"sequence": "AATAATGT", "PBM E-score": 0.235}
{"sequence": "CTGGACTA", "PBM E-score": -0.0898}
{"sequence": "CCGGACAC", "PBM E-score": 0.112}
{"sequence": "CCCCGACA", "PBM E-score": 0.0397}
{"sequence": "GTGCTACA", "PBM E-score": -0.0297}
{"sequence": "CCAAGTTC", "PBM E-score": -0.107}
{"sequence": "ATACAAAT", "PBM E-score": 0.312}
{"sequence": "GTCCGGAA", "PBM E-score": 0.402}
{"sequence": "GACTCCGA", "PBM E-score": 0.486}
{"sequence": "GTCCCAAC", "PBM E-score": -0.138}
{"sequence": "AGGAATTA", "PBM E-score": 0.137}
{"sequence": "CGGACCTA", "PBM E-score": 0.42}
{"sequence": "ATGTGCGA", "PBM E-score": -0.0365}
{"sequence": "GTACCGCA", "PBM E-score": 0.102}
{"sequence": "CAGAGAAC", "PBM E-score": -0.299}
{"sequence": "AATGATAG", "PBM E-score": 0.251}
{"sequence": "AAAATTAA", "PBM E-score": 0.221}
{"sequence": "ACTGTGAC", "PBM E-score": -0.142}
{"sequence": "AGCTCCAC", "PBM E-score": -0.0851}
{"sequence": "TCAGGACA", "PBM E-score": -0.0448}
{"sequence": "CGAGTCCC", "PBM E-score": 0.014}
{"sequence": "AGACGGAA", "PBM E-score": 0.0433}
{"sequence": "AATTTTAC", "PBM E-score": 0.27}
{"sequence": "CTGTCCGA", "PBM E-score": 0.192}
{"sequence": "CAATCTAG", "PBM E-score": -0.0129}
{"sequence": "CAGTCCGG", "PBM E-score": 0.353}
{"sequence": "GGTACGGA", "PBM E-score": 0.155}
{"sequence": "CAAGATTC", "PBM E-score": 0.235}
{"sequence": "ATTAATAA", "PBM E-score": 0.265}
{"sequence": "AAATAAAT", "PBM E-score": 0.329}
{"sequence": "TCACTTCA", "PBM E-score": -0.0869}
{"sequence": "GCCGAAAA", "PBM E-score": 0.263}
{"sequence": "ATTATTTC", "PBM E-score": 0.306}
{"sequence": "TCGAACAA", "PBM E-score": 0.102}
{"sequence": "TTATTAAA", "PBM E-score": 0.273}
{"sequence": "CAAGGGGA", "PBM E-score": -0.185}
{"sequence": "GGAAGCCC", "PBM E-score": -0.0417}
{"sequence": "GGACTTTA", "PBM E-score": 0.347}
{"sequence": "AGGTCGGA", "PBM E-score": 0.316}
{"sequence": "CGGCCACC", "PBM E-score": -0.0332}
{"sequence": "CGGTACTC", "PBM E-score": -0.0748}
{"sequence": "GCATTATA", "PBM E-score": 0.118}
{"sequence": "GCGGAACA", "PBM E-score": -0.11}
{"sequence": "CTAAATTA", "PBM E-score": 0.24}
